A selection: hits, their analogues and other compounds. The true share with any hit is near 2.4%.
POLK inh: DNA polymerase kappa (human) inhibition | Q9UBT6 | purified Pol kappa, fluorescent DNA synthesis assay, 10 min | Potency, µM (highest dose often 107 µM), usual class: inhibitors | 400,000 compounds, 0.53% hits | AID 588579
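10 nM Pol kappa preincubated 15 min at room temperature with compounds, then reaction started with substrate at 50 nM final. Fluorescence read kinetically at 0 and 10 min; buffer-only wells served as negative control.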
Pol eta inh: blocks human DNA polymerase eta activity | recombinant Pol eta, fluorescent DNA replication assay | Potency, µM (doses to about 114 µM), most hits filed as inhibitors | 390,000 compounds, 1.2% hits | AID 588591
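Fluorescent replication assay: 50 nM final substrate added after a 15 min room-temperature compound preincubation with 10 nM enzyme. Signal taken at 0 min and again at 10 min.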
FEN1 inhibitor: blocks human flap endonuclease 1. P39748. Recombinant FEN1 flap cleavage, fluorescence, 15 min. Potency, µM (doses to about 114 µM), actives largely listed as inhibitors. 390,000 compounds, 0.35% hits; further: nearly all actives have a fitted effect of over 65% in size
Target sequence (P39748 whole entry, looked up): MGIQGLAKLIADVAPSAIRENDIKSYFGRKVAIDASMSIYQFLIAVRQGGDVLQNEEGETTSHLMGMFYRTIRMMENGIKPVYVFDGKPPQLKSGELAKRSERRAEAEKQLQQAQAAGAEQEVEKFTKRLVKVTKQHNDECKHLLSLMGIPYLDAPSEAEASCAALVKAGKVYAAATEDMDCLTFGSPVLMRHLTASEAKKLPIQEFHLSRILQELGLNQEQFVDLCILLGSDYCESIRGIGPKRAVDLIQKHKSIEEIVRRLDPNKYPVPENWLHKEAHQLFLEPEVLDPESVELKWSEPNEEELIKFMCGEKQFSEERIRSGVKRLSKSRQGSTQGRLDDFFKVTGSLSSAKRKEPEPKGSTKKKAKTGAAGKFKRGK
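Enzyme 10 nM, 15 min RT preincubation with compound; start with substrate 50 nM final; reads at 0 and 15 min; qHTS titration, four-parameter Hill fit.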
WRN helicase inh: WRN helicase (human) inhibition; WRN helicase unwinding, fluorescent forked duplex, kinetic; AID 651768; Potency, µM (series often up to 114 µM), hits mostly inhibitors; Q14191; 360,000 compounds, 0.46% hits; further: nearly all actives have a fitted effect of over 55% in size
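Screening of the MLSMR collection measured strand separation of a quenched forked DNA duplex (100 nM) by 20 nM WRN with 2 mM ATP, all final. Compounds were preincubated with enzyme 15 min at room temperature.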
Pol iota inh: DNA polymerase iota (human) inhibition | Pol iota fluorescent replication assay, 10 min | Potency, µM (doses to about 115 µM), hits mostly inhibitors | 390,000 compounds, 1% hits | AID 588590
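Pol iota at 10 nM preincubated 15 min with compounds at room temperature; reaction started with fluorescent substrate, 50 nM final. Fluorescence read kinetically at 0 and 10 min; buffer-only wells as negative control.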
POLB inh: inhibitors of human DNA polymerase beta; Pol beta primer extension/strand displacement, fluorescence kinetic; Potency, µM (series often up to 114 µM), actives largely listed as inhibitors; 340,000 compounds, 1.3% hits; AID 485314
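Pol beta (10 nM) was preincubated with compound for 15 min at room temperature. The reaction was then started with 50 nM substrate and read immediately and after a further 10 min at room temperature.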
Large screens that a line does not name were inactive. The call rests on the fitted dose curve; in most records, active means well fitted curve in the direction sought with a large enough effect; inconclusive means small, poorly fitted or top-dose-only effect, or another doubt; inactive means no such curve, though single readings can be large; an effect the other way counts as inactive or inconclusive.

N#Cc1c(N)sc(=S)c2c1CCCCC2	POLK inh 28.2µM, Pol eta inh 12.6µM, FEN1 inhibitor inconclusive, WRN helicase inh 20µM, Pol iota inh inconclusive, POLB inh 12.6µM
CC(C)CC[n+]1ccn(-c2nc3ccccc3nc2[N-]S(=O)(=O)c2ccccc2)c1	POLB inh 79µM
O=Cc1cc2ccccc2cc1O	none (no result: Pol eta inh, WRN helicase inh, POLB inh)
CSc1ccc(CNC(=O)c2cc3c(=O)n(Cc4ccco4)ccc3nc2C)cc1	FEN1 inhibitor 89µM, Pol iota inh inconclusive, POLB inh inconclusive (no result: WRN helicase inh)
CCN(CC)c1ccc(NS(=O)(=O)c2ccc(-c3coc(C)n3)cc2)c(C)c1	POLB inh inconclusive (no result: WRN helicase inh)
CC(NC(=O)/C(C#N)=C/c1ccco1)c1ccccc1 (stereo not given)	none
Nc1ccc(/C=C/c2ccnc3ccccc23)cc1	none (no result: Pol eta inh, WRN helicase inh, POLB inh)
COc1ccc(-n2c(SCC(=O)C(C)(C)C)nc3c(sc(=S)n3-c3ccccc3)c2=O)c(OC)c1	Pol iota inh 11µM
Nc1nc(=S)c2ncn([C@@H]3O[C@H](CO)[C@@H](O)[C@H]3O)c2[nH]1	none (no result: POLB inh)
Fc1ccc(-n2ncc3c(N4CCC(Cc5ccccc5)CC4)ncnc32)cc1	none (no result: WRN helicase inh)
O=c1c2c3nc4ccccc4nc3n(Cc3ccccc3)c2ncn1Cc1ccco1	POLK inh inconclusive, Pol eta inh 17.8µM, WRN helicase inh inconclusive, Pol iota inh inconclusive, POLB inh 28.2µM
COc1ccc(C(=O)C[n+]2cccc(Br)c2)cc1	WRN helicase inh inconclusive
COC/C=C/C1=CC2=CC(=O)C(C)(OC(=O)c3cnc4ccccc4n3)C(=O)C2=CN1CCOC (stereo not given)	Pol iota inh inconclusive (no result: POLB inh)
CC(=O)Nc1ccn(C2OC(C(COC(C)=O)NC(=O)C(CCCCNC(=O)OCc3ccccc3)NC(=O)OC(C)(C)C)C(OC(C)=O)C2OC(C)=O)c(=O)n1 (stereo not given)	none (no result: Pol eta inh, WRN helicase inh, POLB inh)
Cc1ccc(C2=NN(C(=O)CCC(=O)O)C(c3cn(-c4ccccc4)nc3-c3ccc(C)cc3)C2)cc1 (stereo not given)	Pol eta inh inconclusive, WRN helicase inh inconclusive, POLB inh 22µM
CCOc1cccc(C2C=C(c3ccc4c(c3)OCO4)NC(c3ccccc3Cl)N2)c1O (stereo not given)	none (no result: Pol eta inh, WRN helicase inh, POLB inh)
CSc1nc(NCCN(C)C)c2sc3nc(-c4ccco4)c4c(c3c2n1)CCC4	Pol eta inh inconclusive, FEN1 inhibitor inconclusive, Pol iota inh inconclusive (no result: POLB inh)
O=C(Nc1cc(Cl)ccc1Cl)c1cc(S(=O)(=O)N2CCCc3ccccc32)ccc1F	none (no result: WRN helicase inh)
C[C@@]12C=CC(=O)C=C1CC[C@H]1[C@H]3CC[C@](O)(C(=O)CO)[C@]3(C)CC(=O)[C@@H]12	none (no result: Pol eta inh, FEN1 inhibitor, WRN helicase inh, Pol iota inh, POLB inh)
O=C(N/N=C/C=C/c1ccco1)c1ccccc1Cl	POLK inh 79µM, Pol iota inh inconclusive
CC1=NN(c2ccccc2)C(=O)/C1=C\c1sccc1C	FEN1 inhibitor inconclusive, Pol iota inh inconclusive
O=C(/C=C/c1ccc(O)c(O)c1)c1ccc(S(=O)(=O)N2CCCCCC2)cc1	Pol eta inh 7.9µM, WRN helicase inh inconclusive, Pol iota inh inconclusive, POLB inh inconclusive
O=C(Nc1nnc(SCc2cccnc2)s1)C1CC(=O)N(c2ccc(F)cc2)C1 (stereo not given)	Pol eta inh inconclusive, WRN helicase inh inconclusive, Pol iota inh inconclusive, POLB inh inconclusive
Cc1ccc(NC(=O)CN(C)C(=O)c2ccc(OCc3cn4ccccc4n3)cc2)cc1	Pol iota inh inconclusive (no result: POLB inh)
Cc1ccc(/C=N\NC(=O)Cc2cccn2C)o1	Pol iota inh 79.4µM
O=C(O)CN1C(=O)/C(=C\c2ccccc2OCc2ccccc2)SC1=S	Pol eta inh 79.4µM (no result: POLK inh, FEN1 inhibitor, Pol iota inh, POLB inh)
CCOc1ccc(C(=O)Nc2ccc(C(=O)OCc3cc(=O)n4c(C)csc4n3)cc2)cc1	Pol iota inh inconclusive, POLB inh 17.8µM (no result: WRN helicase inh)
CCc1c(C)sc2nc3c(C(=O)N4CCOCC4)cc(C(=O)c4ccccc4O)cn3c(=O)c12	none
Cc1ccc2c(CC(=O)NNC(=O)c3ccccc3O)coc2c1	Pol eta inh inconclusive, Pol iota inh 44.7µM (no result: POLB inh)
CCc1cccc(NC(=O)Cn2c(=O)n(CCCCCC(=O)NCc3ccc(F)cc3)c(=O)c3sccc32)c1	none (no result: Pol eta inh, WRN helicase inh)
CCOc1cc(CNc2ccc(O)cc2)cc(Br)c1OCc1ccccc1F	FEN1 inhibitor inconclusive
COc1ccc(OC)c2sc(NC(=O)c3cccc(N4C(=O)CCC4=O)c3)nc12	Pol eta inh inconclusive, FEN1 inhibitor inconclusive, WRN helicase inh inconclusive, Pol iota inh 28µM, POLB inh inconclusive
CCNC(=S)N/N=C1\C(=O)c2cccc3cccc1c23	none
CCCCNC(=O)CCC(=O)NNc1nc2ccccc2c2nc(C)nn12	none
CCn1c(SCC(=O)N/N=C/C=C/c2ccco2)nc2ccccc21	Pol eta inh 50µM, WRN helicase inh inconclusive, Pol iota inh 20µM, POLB inh 22µM
NCCNCCNCCN	none
CC(=O)N1CCOc2cc(S(=O)(=O)Nc3c(C)cccc3C(C)C)c(Cl)cc21	Pol iota inh 79µM (no result: WRN helicase inh)
COC(=O)c1ccc(NC(=O)CCn2cnnn2)cc1	none (no result: WRN helicase inh)
Cc1ccc(CNC(=O)c2cccc3c2C(=O)c2ccc(N4CCCCC4)cc2S3(=O)=O)cc1	WRN helicase inh 50.1µM, Pol iota inh inconclusive (no result: POLB inh)
CCOc1ccccc1-n1c(C)cc(C=O)c1C	none
Cc1cc(C)n(-c2nc3cc(Cl)ccc3nc2N2CCN(c3cccc(C)c3C)CC2)n1	none (no result: WRN helicase inh)
CCc1sc(-c2cc3ccccc3oc2=O)nc1-c1ccc(C)cc1	none (no result: Pol eta inh, WRN helicase inh, POLB inh)
CCCCOC(=O)CSC1=C(C#N)C(c2ccccc2OCC)C(C#N)C(=O)N1 (stereo not given)	Pol iota inh 79.4µM
Cc1nnc(SCC(=O)NCc2ccccc2F)c2nn(-c3ccc(Cl)cc3)c(C)c12	Pol eta inh inconclusive, Pol iota inh 71µM, POLB inh inconclusive (no result: WRN helicase inh)
CC(C)CC1=C/C(=C/c2ccc(-c3ccccc3)o2)C(=O)O1	POLK inh 45µM, Pol eta inh 2.8µM, FEN1 inhibitor inconclusive, WRN helicase inh 50µM, Pol iota inh 20µM, POLB inh 16µM
O=C(c1ccc(COc2c(F)c(F)c(F)c(F)c2F)o1)N1CCN(Cc2ccc3c(c2)OCO3)CC1	POLK inh inconclusive, Pol eta inh inconclusive, Pol iota inh inconclusive, POLB inh 44.7µM
